Measured values reported in PubChem BioAssay (NCI).
The panel holds about 83,000 compounds, 20% with a hit somewhere; the sample as a whole holds those more often.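 Assay: single dose, 48 h. Readout: percent growth (0 = no net growth; negative = cell death). Active: <10.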 A number with no mark means an inactive call. Calls of active or inactive are those of the source.

Tests used:
Test in all cases: NCI-60 one-dose screen, 48 h (100 = growth as untreated, 0 = no growth, -100 = all killed)
Conditions in all cases: 10 µM unless noted
[1] = tested on: HCT-15 colon
[2] = tested on: HT29 colon
[3] = tested on: SNB-75 CNS
[4] = tested on: SNB-19 CNS
[5] = tested on: U251 CNS
[6] = tested on: PC-3 prostate
[7] = tested on: SK-MEL-5 melanoma
[8] = tested on: UACC-62 melanoma
[9] = tested on: LOX IMVI melanoma
[10] = tested on: SK-MEL-28 melanoma
[11] = tested on: SK-MEL-2 melanoma
[12] = tested on: EKVX NSCLC
[13] = tested on: SN12C renal
[14] = tested on: UO-31 renal
[15] = tested on: TK-10 renal
[16] = tested on: ACHN renal
[17] = tested on: CAKI-1 renal
[18] = tested on: A498 renal
[19] = tested on: CCRF-CEM leukemia
[20] = tested on: MOLT-4 leukemia

Row | Structure (SMILES) | growth [1] | growth [2] | growth [3] | growth [4] | growth [5] | growth [6] | growth [7] | growth [8] | growth [9] | growth [10] | growth [11] | growth [12] | growth [13] | growth [14] | growth [15] | growth [16] | growth [17] | growth [18] | growth [19] | growth [20]
1 | c1cc2ccc3cc2cc1CNCCN1CCNCc2ccc4ccc(cc4c2)CNCCN(CCNC3)CCNCc2ccc3ccc(cc3c2)CNCC1 | 94.5% | 1.47% (active) | -12.6% (active) | -7.68% (active) | -4.66% (active) | -0.11% (active) | 88.6% | 30.1% | -7.72% (active) | 62.8% | -9.83% (active) | 48.7% | 1.52% (active) | 82.4% | 75.2% | 91.2% | 93.8% | 100% | 51% | 8.03% (active)
2 | Oc1cc(Nc2ccnc3cc(Cl)ccc23)c2ncccc2c1 | 82% | 109% | 53.2% | 78.4% | 77.1% | 59.1% | 79.2% | 81.4% | 72.7% | 81.5% | 94.4% | 98.5% | 79.3% | 44.4% | 109% | 71.1% | 86.2% | 100% | 67.9% | 68.9%
3 | COc1ccc(C(=O)/C=C/c2ccccn2)c(O)c1 | 39.7% | 72.2% | 78.1% | 73.1% | 87.5% | 95.5% | 95% | 90.8% | -54.9% (active) | 90.7% | 89.6% | 94.2% | 77.8% | 53.1% | 92.4% | 45% | 61.3% | 91.3% | 10.4% | 74.2%
4 | COc1ccc2nc3ccccc3c(NCCNCCO)c2c1 | 19.6% | -11.9% (active) | -53.2% (active) | 1.53% (active) | 6.95% (active) | 4.92% (active) | -32.9% (active) | -70.2% (active) | -52.2% (active) | -70.4% (active) | -56.1% (active) | -7.03% (active) | 1.83% (active) | -7.42% (active) | -12.7% (active) | -27.4% (active) | 6.25% (active) | -60.4% (active) | 10.9% | 10.1%
5 | COc1cc(NCc2ccccc2O)c2ncccc2c1 | 77.8% | 102% | 64.5% | 92.8% | 98.9% | 83.6% | 101% | 95% | 83.9% | 111% | 142% | 82% | 106% | 75.8% | 150% | 97.2% | 8.76% (active) | 72% | 91.5% | 88.3%
6 | COc1ccc(/C=C(/C(=O)c2ccc(Cl)cc2)C(=O)C(F)(F)F)cc1 | 99% | 82.1% | 112% | 93.5% | 94.1% | 102% | 102% | 96.4% | 95.6% | 106% | 86.4% | 92.5% | 98% | 78.6% | 75.3% | 110% | 94.3% | 82.4% | 89.7% | 85.8%
7 | O=S(=O)(NCc1ccccc1)c1ncnc2nc[nH]c12 | 108% | 106% | 91.4% | 108% | 86% | 105% | 99.7% | 96.4% | 99.1% | 107% | 118% | 111% | 108% | 93.8% | 115% | 105% | 104% | 124% | 83.1% | 93.3%
8 | C[N+](C)(C)c1ncnc2[n-]cnc12 | 104% | 104% | 82.1% | 91.2% | 91.6% | 92% | 90.1% | 83.2% | 75.5% | 94.6% | 107% | 81.8% | 72.3% | 87.8% | 78.9% | 95.3% | 58.8% | 81.5% | 119% | 102%
